High-throughput results deposited in PubChem BioAssay by several laboratories.
MRP1 act = activators of MRP-1 | viability increase, % at 10 µM | AID 799 | H69AR cells + doxorubicin, viability rescue, CellTiter-Glo | hit rate 0.61% among 140,000;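 active = viability gain under doxorubicin at or above a set limit, the compound median plus 3 SD, cut at about 4.7% in these data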;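 note: MRP-1 overexpressing cells given doxorubicin 25 µM after compound pretreatment; 18-22 h compound pretreatment then 72 h with doxorubicin before readout; 0% = doxorubicin-only wells and 100% = vehicle-treated cells without doxorubicin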
MRP reversal = MRP-mediated drug resistance reversal. hit rate 0.04% among 85,000. H69AR cells + 2 uM doxorubicin, CellTiter-Glo, 72 h. AID 602. differential viability (reversal), % at 10 µM;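 active = viability drop by adding the cancer drug above about 55%, with treated viability meeting a 40% cutoff, limit read from the data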;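 note: viability without doxorubicin minus viability with 2 µM doxorubicin for each compound; larger differential means the compound sensitizes cells more to doxorubicin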
VCAM1 TNFa inh = reduces TNF alpha induced VCAM1 expression in HUVEC. HUVEC TNFa-induced VCAM-1 immunofluorescence, high-content imaging. AID 802. inhibition, % at 2 µM. hit rate 0.48% among 95,000;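 active = inhibition above the batch mean plus 3 SD, with images confirmed as a hit by eye, cut at about 37% in these data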;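 note: 0% = TNF-stimulated DMSO wells and 100% = unstimulated control wells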
E-sel TNF inh = blocks E-selectin expression induced by TNF alpha; hit rate 0.71% among 120,000; AID 1246; HUVEC TNFa-induced E-selectin immunofluorescence, high content; inhibition, % at 2 µM;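 active = inhibition above the batch mean plus 3 SD, and confirmed as a hit on visual image review, cut at about 43% in these data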;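 note: 0% = TNF-stimulated DMSO wells and 100% = unstimulated control wells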
F-actin modifier = alters cytoskeleton assembly in HUVEC cells; HUVEC TNFa F-actin phalloidin imaging, high content; inhibition, % at 2 µM; hit rate 0.18% among 91,000; AID 836;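 active = inhibition above the batch mean plus 3 SD and confirmed as a hit by visual image inspection, cut at about 30% in these data, passing the limit was not always enough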
* marks the source's active call; other numbers are inactive results. An excerpt weighted towards active compounds, which were near 1.5% of everything screened.

For Cc1cc(C)cc(NC(=O)CC2NCCNC2=O)c1 (stereo not given) the results were MRP1 act -2, MRP reversal 12, VCAM1 TNFa inh 86* and F-actin modifier 22.
O=C(Cc1cccs1)NNC(=S)NC(=O)c1ccc(F)c(F)c1 was read as MRP1 act 2 and E-sel TNF inh 76*.
For C=CCN(C(=O)CCC(=O)O)C1CC(=O)N(c2ccc(OC)cc2)C1=O (stereo not given) the results were MRP1 act 0, MRP reversal -3, VCAM1 TNFa inh 19, E-sel TNF inh -4 and F-actin modifier 4.
CC(C)Sc1nc2c(c(=O)n1-c1ccc(F)cc1)SCC2 was read as MRP1 act -1, MRP reversal 0, VCAM1 TNFa inh 94*, E-sel TNF inh 12 and F-actin modifier 2.
Screening O=C(N1CCN=C1SCc1cccnc1)C12CC3CC(CC(C3)C1)C2 returned MRP1 act 0, MRP reversal -3, VCAM1 TNFa inh -14 and F-actin modifier 12.
O=C(Oc1ccccc1Cl)c1ccc(-n2cncn2)nc1 was read as MRP1 act -3, VCAM1 TNFa inh 10, E-sel TNF inh 4 and F-actin modifier -22.
For c1ccc(Oc2cc(-n3cncn3)ncn2)cc1 the results were MRP1 act -1.
`C=CCOc1ccc(CNn2c(C)n[nH]c2=S)cc1OC` gave MRP1 act -1, VCAM1 TNFa inh -13, E-sel TNF inh -3 and F-actin modifier -32.
`COc1cc(NC(=O)CN2C(=O)NC(C)(CCC(C)C)C2=O)cc(OC)c1` (stereo not given) gave MRP1 act 0, MRP reversal -7, VCAM1 TNFa inh 6, E-sel TNF inh -1 and F-actin modifier 27.
`CCCOc1ccc(C(=O)Nc2ccc(N3CCN(C(C)=O)CC3)cc2)cc1` gave MRP1 act 6.0*, VCAM1 TNFa inh -16, E-sel TNF inh -14 and F-actin modifier -6.
COCCCNC(=O)c1cc(C(=O)c2c(-c3c(Cl)cccc3Cl)noc2C)c[nH]1 was read as MRP1 act -4, VCAM1 TNFa inh 2, E-sel TNF inh -40 and F-actin modifier -20.
`CCOC(=O)CSc1nnc(CNC(=O)c2cc(OCC)c(OCC)c(OCC)c2)n1C` gave MRP1 act -3, MRP reversal 0, VCAM1 TNFa inh 7, E-sel TNF inh 0 and F-actin modifier -9.
`COc1ccc(NC(=O)c2ccc(C(=O)c3cc(OC)ccc3OC)cc2)cc1` gave MRP1 act -3, VCAM1 TNFa inh 7, E-sel TNF inh 4 and F-actin modifier 24.
CC1CN(c2nc3c(c(=O)n(Cc4ccc(Cl)cc4)c(=O)n3C)n2C)CC(C)O1 (stereo not given) was read as MRP1 act -5, MRP reversal 57*, VCAM1 TNFa inh 31 and F-actin modifier 13.
For Cc1cc(=O)[nH]c(SCC(=O)NCc2ccco2)n1 the results were MRP1 act -1, MRP reversal 3, VCAM1 TNFa inh 10, E-sel TNF inh 100* and F-actin modifier 31.
For CCN(CC)c1cc2nc(C)n(Cc3ccccc3)c(=O)c2cc1NC(=O)C1CC1 the results were MRP1 act 4.8*, MRP reversal -6, VCAM1 TNFa inh -5, E-sel TNF inh 13 and F-actin modifier -3.
C=C(C)Cn1c(SCCN2CCOCC2)nc2c1c(=O)[nH]c(=O)n2C was read as MRP1 act -2, MRP reversal -1, VCAM1 TNFa inh 10, E-sel TNF inh -5 and F-actin modifier 0.
`Cc1c(C(=O)OCC(C)C)[nH]c2c1C(=O)CC(c1ccco1)C2` (stereo not given) gave MRP1 act -5, MRP reversal -18, VCAM1 TNFa inh 67* and F-actin modifier 21.
CC(=O)N(C(C)=O)S(=O)(=O)c1ccc(N=NN2CCOCC2)cc1 was read as MRP1 act 0.
COc1cccc(-c2cc3c(=O)n(-c4ccccc4)c(=S)[nH]c3s2)c1 was read as MRP1 act -3, VCAM1 TNFa inh 18, E-sel TNF inh 66* and F-actin modifier 27.
For Cc1nc(Cl)c2c(n1)N(CC(N)=O)C(=O)CO2 the results were MRP1 act -1.
COC(=O)NCC(c1ccco1)N1CCN(c2ccccc2)CC1 (stereo not given) was read as E-sel TNF inh 18.
Screening CC(=O)Nc1ccc(S(=O)(=O)NCC(=O)OCC(=O)N2CCCc3ccccc32)cc1 returned MRP1 act 0.
COc1cccc(S(=O)(=O)Nc2ccc(C(=O)N3CCN(C(=O)c4ccco4)CC3)cc2)c1 was read as MRP1 act -5, MRP reversal -22, VCAM1 TNFa inh 26, E-sel TNF inh 97* and F-actin modifier 1.
CCN(CC)c1ccc(N2C(=O)/C(=C\c3cccs3)SC2=S)cc1 was read as MRP1 act -1, MRP reversal 10, VCAM1 TNFa inh 12, E-sel TNF inh 12 and F-actin modifier -7.
For Cn1nnc(NC(=O)COc2ccc(C3CCCCC3)cc2)n1 the results were MRP1 act 5.3*, MRP reversal 13, VCAM1 TNFa inh 15, E-sel TNF inh 2 and F-actin modifier -11.
CC(=O)Nc1ccc(NC2(C)C(=O)c3ccccc3C2=O)cc1 was read as MRP1 act 0, MRP reversal 3, VCAM1 TNFa inh 93* and F-actin modifier -23.
O=c1c2c3c(sc2n2cnnc2n1Cc1ccccc1)CN(Cc1ccccc1)CC3 was read as MRP reversal 64*, VCAM1 TNFa inh -31, E-sel TNF inh 9 and F-actin modifier -25.
For CCC(CC)C(=O)N(c1ccc(F)cc1)C1C=CS(=O)(=O)C1 (stereo not given) the results were MRP1 act -5, MRP reversal -18, VCAM1 TNFa inh 11 and F-actin modifier -22.
For CC1(C)CC(=O)C2=C(C1)OC1=C(C2)C(=O)CC(C)(C)C1 the results were MRP1 act -1.
For Cc1ccc(CCNC(=O)C2CCCN(S(=O)(=O)c3c(C)noc3C)C2)cc1 (stereo not given) the results were MRP1 act 0, MRP reversal 6, VCAM1 TNFa inh 19 and F-actin modifier -11.
`COc1ccc(C)cc1S(=O)(=O)N1CCC(C(=O)NCCc2ccccc2)CC1` gave MRP1 act 0.
O=C(Cn1cnc2c(cnn2-c2ccccc2)c1=O)N1CCOCC1 was read as MRP1 act -2, MRP reversal -10 and E-sel TNF inh -4.
Screening COc1ccc(N2CCN(c3nc(NCCO)nc(N4CCOCC4)n3)CC2)cc1 returned MRP1 act 1, MRP reversal 19, VCAM1 TNFa inh 1, E-sel TNF inh -2 and F-actin modifier -3.
`CCN1CCN(S(=O)(=O)c2ccc(C)c([N+](=O)[O-])c2)CC1` gave MRP1 act -1 and E-sel TNF inh -11.
COc1ccc(C(=O)c2ccc(N(C)C)cc2)c2ccccc12 was read as MRP1 act -5, MRP reversal -22, VCAM1 TNFa inh 60*, E-sel TNF inh -4 and F-actin modifier 27.
`C/C=C/C=N/Nc1nc(C)cc(=O)[nH]1` gave E-sel TNF inh -2.
For CC(C)CCNC(=O)Cc1ccc(Nc2nc(=S)[nH]c3ccccc23)cc1 the results were E-sel TNF inh 15.
CCS(=O)(=O)Nc1ccc(-c2cc(-c3ccccc3)c3cc(C)ccc3n2)cc1 was read as MRP1 act -6 and E-sel TNF inh 79*.
CC(=O)/C(C#N)=C1\NC(=O)C(Cc2ccccc2)S1 (stereo not given) was read as MRP1 act 4.9*, MRP reversal 7, VCAM1 TNFa inh 7, E-sel TNF inh 6 and F-actin modifier 8.
